24 compounds from PubChem BioAssay can be followed below.

Experiment [1] in a line: EMT-state selective cytotoxicity in co-culture – imaging, PC-3E GFP, TEM4-18 mCherry, primary screen (AID 1345086).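 On all read-outs here: cells exposed to compound for 72 h before imaging.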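 On red/green cell ratio (normalised): normalised mesenchymal count divided by normalised epithelial count so high means epithelial killing.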 As to conditions: PC-3E GFP / TEM4-18 mCherry co-culture, imaging cell counts, at 1 µM; for red/green cell ratio (normalised): actives lie on both sides, counts scaled to control wells, 1 = unselective.
The nature of experiment [2]: viability loss in pontine glioma line – cell-based, SU-DIPG-XVII, MIPE5.0, CellTiter-Glo, qHTS, dose response (AID 1347060; cut-off not given, nearly all actives have AC50 up to about 26 µM;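 on AC50: cells exposed to compound for 48 hours before viability readout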). The following applies: CellTiter-Glo ATP luminescence. In general terms: ATP-based viability assays read luminescence as a measure of living cells.
Experiment [3] in a line: viability loss in pontine glioma line – cell-based, SU-DIPG-XIII, MIPE4.0, CellTiter-Glo, qHTS, dose response (AID 1347061; cut-off not given, nearly all actives have AC50 up to about 37 µM;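 further: cells exposed to compound for 48 hours before readout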). As to conditions: CellTiter-Glo ATP luminescence.
A short description of experiment [4]: viability loss in pontine glioma line – cell-based, JHH-DIPG-1, MIPE4.0, CellTiter-Glo, qHTS, dose response (AID 1347062; cut-off not given, nearly all actives have AC50 up to about 27 µM;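 on AC50: cells exposed to compound for two days before readout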). As to conditions: JHH-DIPG-1 viability, CellTiter-Glo ATP luminescence.
Experiment [5] in a line: viability loss in pontine glioma line – cell-based, SU-DIPG-IV, MIPE4.0, CellTiter-Glo, qHTS, dose response (AID 1347063; cut-off not given, nearly all actives have AC50 up to about 30 µM;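 further: compound exposure lasted 48 hours before the viability readout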). The following applies: CellTiter-Glo ATP luminescence.
Experiment [6] is described as follows: viability loss in pontine glioma line – cell-based, SU-DIPG-XIII, MIPE5.0, CellTiter-Glo, qHTS, dose response (AID 1347064; cut-off not given, nearly all actives have AC50 up to about 23 µM;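 on AC50: cells exposed to compound for 48 hours before the viability read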). The following applies: CellTiter-Glo ATP luminescence.
[7] abbreviates: measured here: epithelial PC-3E GFP cell survival.
The mark [8] stands for this setting: measured here: mesenchymal TEM4-18 mCherry cell survival.

Values joined by “and” are separate entries in the source; they are usually repeats but may differ in a detail not shown here. Identical values can stand only once. Records with an inconclusive call do not appear. Active and inactive are the calls of the source.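 How the source made its calls, unless noted: active means compounds killing one labelled cell type while sparing the other, by normalised counts and ratio limits, not self-fluorescent; inactive means the rest.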 Peptide text beside a SMILES is read from it.

With `COC(=O)[C@H](Cc1ccccc1)NC(=O)[C@@H](N)CC(=O)O` (H-Asp-Phe-OMe), in experiment [1], the red/green cell ratio (normalised) was 1.23 (inactive). The results for the normalised cell number in experiment [1] (setting [7]) and in experiment [1] (setting [8]) were 1.01 and 1.24, respectively. Besides, the result in experiment [2], in experiment [3], in experiment [4] and in experiment [5] was inactive.
Turning to `CNC[C@H](O)[C@@H](O)[C@H](O)[C@H](O)CO`, the red/green cell ratio (normalised) in experiment [1] was 0.7 (inactive). For the same compound, the normalised cell number in experiment [1] (setting [7]) worked out at 1.19; in experiment [1] (setting [8]), 0.84. In addition, the compound was classed as inactive in experiment [2], in experiment [3], in experiment [5] and in experiment [6].
Turning to `CN(Cc1cc(Br)cc(Br)c1N)C1CCCCC1`, the red/green cell ratio (normalised) in experiment [1] is 1.35 (inactive). For the same compound, the normalised cell number in experiment [1] (setting [7]) stood at 0.99; in experiment [1] (setting [8]) it was 1.33. The AC50 in experiment [2] was 26.3 µM (active); in experiment [6], 20.9 µM (active). In addition, the result in experiment [3] and in experiment [4] was inactive.
Take `Oc1ccc(OCc2ccccc2)cc1`: the red/green cell ratio (normalised) in experiment [1] is 1.06 (inactive) and 1.09 (inactive) and 0.97 (inactive). For the same compound, the normalised cell number in experiment [1] (setting [7]) is 0.97 and 1.09 and 0.95; in experiment [1] (setting [8]), 1.03 and 1.19 and 0.92. Also, the result in experiment [2], in experiment [3], in experiment [4], in experiment [5] and in experiment [6] was inactive.
For the compound `NC(CO)C(=O)NNCc1ccc(O)c(O)c1O` (centres undefined), the red/green cell ratio (normalised) in experiment [1] was 1.1 (inactive). The figures for the normalised cell number in experiment [1] (setting [7]) and in experiment [1] (setting [8]) were 1.12 and 1.23, respectively. Also, the call in experiment [2], in experiment [3], in experiment [4], in experiment [5] and in experiment [6] was inactive.
As for `N[C@@H](Cc1ccc(O)c(O)c1)C(=O)O`, in experiment [1], the red/green cell ratio (normalised) is 0.88 (inactive). The normalised cell number came out at 1.01 in experiment [1] (setting [7]) and 0.89 in experiment [1] (setting [8]). Besides, the outcome in experiment [2], in experiment [3], in experiment [4] and in experiment [5] was inactive.
As for `C#CCN[C@@H]1CCc2ccccc21`, the red/green cell ratio (normalised) in experiment [1] is 0.97 (inactive). Moreover, the results for the normalised cell number in experiment [1] (setting [7]) and in experiment [1] (setting [8]) were 0.98 and 0.94, respectively. Moreover, the result in experiment [2], in experiment [3], in experiment [4], in experiment [5] and in experiment [6] was inactive.
Take `CC1=CC(=O)c2ccccc2C1=O`: the red/green cell ratio (normalised) in experiment [1] is 0.99 (inactive). The normalised cell number in experiment [1] (setting [7]) turned out to be 1.09; in experiment [1] (setting [8]) it was 1.08. For the same compound, the AC50 in experiment [2] was 23.5 µM (active); in experiment [3], 23.5 µM (active); in experiment [4], 8.33 µM (active); in experiment [5], 26.4 µM (active).
Regarding `Cc1cc(C2CCCCC2)n(O)c(=O)c1`, in experiment [1], the red/green cell ratio (normalised) is 1.34 (inactive). Moreover, the normalised cell number in experiment [1] (setting [7]) amounted to 0.78; in experiment [1] (setting [8]) it was 1.04. In addition, the AC50 in experiment [2] is 2.35 µM (active); in experiment [3], 16.6 µM (active); in experiment [5], 3.32 µM (active); in experiment [6], 4.17 µM (active).
For `O=NN(CCCl)C(=O)NC1CCCCC1`, in experiment [1], the red/green cell ratio (normalised) is 1.11 (inactive). Further, the normalised cell number in experiment [1] (setting [7]) was 1.04; in experiment [1] (setting [8]), 1.15. Further, the compound was called inactive in experiment [2], in experiment [3], in experiment [4] and in experiment [6].
Take `CCOC(=O)C(C)(C)Oc1ccc(Cl)cc1`: in experiment [1], the red/green cell ratio (normalised) was 0.94 (inactive). The normalised cell number in experiment [1] (setting [7]) was found to be 1.28; in experiment [1] (setting [8]) it was 1.2. The compound was called inactive in experiment [2], in experiment [3], in experiment [4] and in experiment [6].
For `NCCS(=O)(=O)O`, the red/green cell ratio (normalised) in experiment [1] is 0.92 (inactive) and 0.87 (inactive). Further, the normalised cell number was 1.27 and 1.13 in experiment [1] (setting [7]); 1.17 and 0.99 in experiment [1] (setting [8]). Further, the compound was called inactive in experiment [2], in experiment [3], in experiment [4] and in experiment [5].
Take `Cc1nc(-c2ccc(OCC(C)C)c(C#N)c2)sc1C(=O)O`: the red/green cell ratio (normalised) in experiment [1] is 1 (inactive). In addition, the normalised cell number in experiment [1] (setting [7]) and in experiment [1] (setting [8]) was 1.08 each time. For the same compound, the compound was classed as inactive in experiment [2], in experiment [3], in experiment [4], in experiment [5] and in experiment [6].
With `NCC1CCC(C(=O)O)CC1` (centres undefined), the red/green cell ratio (normalised) in experiment [1] was 1.26 (inactive). For the same compound, the normalised cell number turned out to be 1 in experiment [1] (setting [7]) and 1.27 in experiment [1] (setting [8]). Further, the compound was called inactive in experiment [2], in experiment [3], in experiment [4] and in experiment [5].
For the compound `O=c1oc2c(O)c(O)cc3c(=O)oc4c(O)c(O)cc1c4c23`, the red/green cell ratio (normalised) in experiment [1] is 0.99 (inactive). Besides, the normalised cell number in experiment [1] (setting [7]) came out at 0.85; in experiment [1] (setting [8]), 0.84. The outcome in experiment [2], in experiment [3], in experiment [4] and in experiment [6] was inactive.
Take `CN(C)c1ccc2nc3ccc(=[N+](C)C)cc-3sc2c1`: the red/green cell ratio (normalised) in experiment [1] was 0.68 (inactive). The figures for the normalised cell number in experiment [1] (setting [7]) and in experiment [1] (setting [8]) were 0.15 and 0.1, respectively. In addition, the AC50 is 5.9 µM (active) in experiment [2]; 4.69 µM (active) in experiment [3]; 2.96 µM (active) in experiment [4]; 5.9 µM (active) in experiment [5]; 2.63 µM (active) in experiment [6].
For `Cc1cnc(C(=O)O)c[n+]1[O-]`, the red/green cell ratio (normalised) in experiment [1] is 0.76 (inactive). Besides, the normalised cell number in experiment [1] (setting [7]) came out at 1.32; in experiment [1] (setting [8]) it was 1. In addition, the compound was called inactive in experiment [2], in experiment [3], in experiment [4], in experiment [5] and in experiment [6].
As to `NC(=O)c1ncn([C@@H]2O[C@H](CO)[C@@H](O)[C@H]2O)n1`, the red/green cell ratio (normalised) in experiment [1] was 0.68 (inactive). The normalised cell number in experiment [1] (setting [7]) amounted to 1.31; in experiment [1] (setting [8]) it was 0.89. Moreover, the compound was called inactive in experiment [2], in experiment [3], in experiment [4] and in experiment [6].
For the compound `CC1=C(C)C(=O)C(C(CCCCCC(=O)O)c2ccccc2)=C(C)C1=O` (centres undefined), the red/green cell ratio (normalised) in experiment [1] is 1.03 (inactive). The normalised cell number in experiment [1] (setting [7]) was 1.04; in experiment [1] (setting [8]) it was 1.08. Further, the compound was called inactive in experiment [2], in experiment [3], in experiment [4] and in experiment [5].
Turning to `C[C@@H]1CN(c2c(F)c(N)c3c(=O)c(C(=O)O)cn(C4CC4)c3c2F)C[C@H](C)N1`, the red/green cell ratio (normalised) in experiment [1] is 0.99 (inactive). Moreover, the values for the normalised cell number in experiment [1] (setting [7]) and in experiment [1] (setting [8]) were 1.12 and 1.11, respectively. In addition, the outcome in experiment [2], in experiment [3], in experiment [4], in experiment [5] and in experiment [6] was inactive.
In the case of `COc1cc([C@H]2Oc3cc([C@H]4Oc5cc(O)cc(O)c5C(=O)[C@@H]4O)ccc3O[C@@H]2CO)ccc1O`, the red/green cell ratio (normalised) in experiment [1] is 0.97 (inactive). Further, the normalised cell number in experiment [1] (setting [7]) was determined as 0.9; in experiment [1] (setting [8]), 0.88. Also, the compound was called inactive in experiment [2], in experiment [3] and in experiment [4].
For `CO[C@@H]1[C@@H](OC(N)=O)[C@@H](O)[C@H](Oc2ccc3c(O)c(NC(=O)c4ccc(O)c(CC=C(C)C)c4)c(=O)oc3c2C)OC1(C)C`, in experiment [1], the red/green cell ratio (normalised) was 1.14 (inactive). Moreover, the results for the normalised cell number in experiment [1] (setting [7]) and in experiment [1] (setting [8]) were 1.07 and 1.21, respectively. Further, the call in experiment [2], in experiment [3], in experiment [4], in experiment [5] and in experiment [6] was inactive.
With `O=C(O)CSCC(=O)NC1CCSC1=O` (centres undefined), in experiment [1], the red/green cell ratio (normalised) was 1.25 (inactive). The normalised cell number in experiment [1] (setting [7]) turned out to be 0.94; in experiment [1] (setting [8]), 1.17. In addition, the result in experiment [2], in experiment [3], in experiment [4] and in experiment [5] was inactive.
Turning to `CN(C)CCc1c[nH]c2ccc(CS(=O)(=O)N3CCCC3)cc12`, in experiment [1], the red/green cell ratio (normalised) was 1.06 (inactive). Also, the normalised cell number in experiment [1] (setting [7]) is 0.96; in experiment [1] (setting [8]) it was 1.02. Also, the compound was classed as inactive in experiment [2], in experiment [3] and in experiment [4].

The AC50 is the concentration giving half of the maximal activity seen.
